PNC inhibitor = blocks assembly of the perinucleolar compartment | PC3M PTB-GFP, PNC prevalence imaging, 16 h; hits give low values | activity change (PNC), negative = inhibition, % at 10 µM | AID 2417 | 3.1% of 140,000 active;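 active means readout at or below -70, meaning at least 70% loss of cells showing the perinucleolar compartment, a nuclear body marking cancer cells; inconclusive means readout between -30 and a set limit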;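 further: plate controls were DMSO wells for no effect and camptothecin positive control wells for full effect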
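Read-out is percentage of cells bearing a perinucleolar compartment, from automated 20x imaging of fixed, Hoechst-stained PC3M PTB-GFP cells. Cells were seeded 4 h, then exposed 16 h to compound (23 nl of library stock) in duplicate plates.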
IMPase Li inh = cell-permeable IMPase inhibitors with lithium potentiation | 0.35% of 210,000 active | Potency, µM (highest dose often 59.4 µM), inactives show at the highest dose activity, negative = IMPase inhibition, actives largely listed as inhibitors | CHO-M1 cells, IP1 TR-FRET (IP-One), carbachol + lithium;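 further: IP1 builds up when IMPase is blocked and the TR-FRET signal falls; potency means the concentration at half of the fitted maximal effect; plate controls were basal vehicle for no effect and high inhibitor control for full effect; nearly all actives have a fitted effect of over 50% in size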
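Test compounds were applied to CHO-M1 cells previously cultured for 16–30 h at 2000 per well. A small lithium amount accompanied them; after 30 min at 37C, IP1 was quantified by TR-FRET.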
HPGD inh = blocks human HPGD enzyme activity; P15428; purified HPGD, NADH fluorescence kinetic, PGE2 substrate; Potency, µM, for inactives: at the top dose activity change, negative = inhibition, hits mostly inhibitors; 4.3% of 150,000 active; active means well fitted inhibition curve with a large enough effect, not every such curve was filed as active; inconclusive means small, poorly fitted or top-dose-only effect, or another doubt; inactive means no such curve, though single readings can be large or run the other way; further: potency means the concentration at half of the fitted maximal effect
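20 nM HPGD preincubated 15 min at room temperature with compound in 50 mM Tris-HCl pH 8, 0.01% Tween 20. Started with 1 mM NAD+ and 30 uM prostaglandin E2; NADH fluorescence (360/450 nm) read 5 times over 30-s intervals, last minus first.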
NPSR antag = antagonists of human neuropeptide S receptor cAMP signaling; AID 1461; 1% of 220,000 active; Potency, µM (series often up to 38.3 µM), for inactives: top-dose activity change, negative = inhibition, usual class: inhibitors; CHO-NPSR cells, cAMP TR-FRET, antagonist mode; further: potency means the concentration at half of the fitted maximal effect; nearly all actives have a fitted effect of over 50% in size
Target sequence (Q6W5P4 whole entry, looked up): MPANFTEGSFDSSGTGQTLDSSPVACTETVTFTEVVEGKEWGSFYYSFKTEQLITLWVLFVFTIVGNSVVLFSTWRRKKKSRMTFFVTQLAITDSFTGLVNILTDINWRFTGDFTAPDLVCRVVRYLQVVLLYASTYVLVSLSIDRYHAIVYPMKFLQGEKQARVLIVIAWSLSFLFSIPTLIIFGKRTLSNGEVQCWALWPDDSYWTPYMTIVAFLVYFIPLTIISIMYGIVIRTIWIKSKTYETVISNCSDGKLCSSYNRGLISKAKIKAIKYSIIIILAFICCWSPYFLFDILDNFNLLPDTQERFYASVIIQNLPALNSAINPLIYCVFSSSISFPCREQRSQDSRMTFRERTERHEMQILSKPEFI
ALDH1A1 block = blocks purified human ALDH1A1 activity | Potency, µM (highest dose often 75.3 µM), for inactives: top-dose activity, negative = inhibition, usual class: inhibitors | AID 1030 | Purified ALDH1A1, NADH fluorescence, propionaldehyde substrate | 7.3% of 220,000 active | P00352; active means well fitted inhibition curve with a large enough effect, not every such curve was filed as active; inconclusive means small, poorly fitted or top-dose-only effect, or another doubt; inactive means no such curve, though single readings can be large or run the other way;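 further: potency means the concentration at half of the fitted maximal effect; plate controls were no enzyme wells and a reference inhibitor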
IMPase cell inh = IMPase inhibition in cells; inhibition (IP1 accumulation), % at 46.1 µM; 120,000 tested, under 10 active; CHO-M1 cells, IP1 accumulation, HTRF TR-FRET ratio; P97697; active means well fitted curve in the direction sought with a large enough effect in the signal ratio, not every such curve was filed as active; inconclusive means small, poorly fitted or top-dose-only effect, or a change in a side signal; inactive means no such curve, though single readings can be large or run the other way; the % refers to the signal ratio;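 further: cells stimulated with carbachol in lithium chloride buffer; plate controls were DMSO basal wells for no effect and reference inhibitor wells for full effect; higher means more IMPase inhibition seen as more IP1 and lower FRET ratio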
Target sequence (P97697 whole entry, looked up): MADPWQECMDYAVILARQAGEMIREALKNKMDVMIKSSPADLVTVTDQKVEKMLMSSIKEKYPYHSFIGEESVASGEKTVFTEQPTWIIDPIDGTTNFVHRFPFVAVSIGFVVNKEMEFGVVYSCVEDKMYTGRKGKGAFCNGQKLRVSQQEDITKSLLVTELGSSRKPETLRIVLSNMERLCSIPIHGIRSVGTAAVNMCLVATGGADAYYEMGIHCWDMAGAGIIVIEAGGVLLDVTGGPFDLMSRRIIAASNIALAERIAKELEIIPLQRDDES
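The IP-One HTRF competitive assay in carbachol-stimulated CHO-M1 cells quantifies cellular IP1. Compounds spanned up to 46 uM final, and activity is expressed as AC50 from concentration-response fits of the ratio and donor data.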
The depositor's hits bear a star; ? = inconclusive; · = not tested or not shown; [ ] = remark or other dose. Most compounds without a hit are left out; they make up all but 11% or so of the library. Unless noted, the call rests on the fitted dose curve; in most records, active means well fitted curve in the direction sought with a large enough effect; inconclusive means small, poorly fitted or top-dose-only effect, or another doubt; inactive means no such curve, though single readings can be large; an effect the other way counts as inactive or inconclusive. Unless noted, on the % scale 0 is the no-effect control and ±100 the full control effect.

SMILES | PNC inhibitor | IMPase Li inh | HPGD inh | NPSR antag | ALDH1A1 block | IMPase cell inh
CCSc1nc(=S)cc(C)[nH]1 | · | · | · | -16% | 28µM* | ·
C(=N\Nc1nc2ccccc2[nH]1)/c1cccs1 | 4 | · | · | ? | 2.8µM* | 4
CN(C(=O)c1cc2sccc2n1C)C1CCCCC1 | 21 | 8% | 18µM* | -6%[46.1 µM] | ? | 0
Cn1c(=O)c2cn(-c3ccc4c(c3)OCCO4)cc2n(C)c1=O | -26 | 19%[38.3 µM] | -19% | 0%[46.1 µM] | ? | -2
O=C(CN1C(=O)c2cccc3cccc1c23)N1CCN(c2ccccc2)CC1 | -6 | 1% | -16% | 4%[46.1 µM] | -7% | -13
COC(=O)c1nc2nc(-c3cccs3)cc(C(F)(F)F)n2n1 | ? | -15% | ? | 1% | ? | ·
CCc1ccc2nc(N3C(=O)c4oc5ccccc5c(=O)c4C3c3ccc(OC)c(OC)c3)sc2c1 (configuration not stated) | ? | -5% | -7% | 2% | 0% | ·
CC(C)c1ccc(NC(=S)NNC(=O)c2cccs2)cc1 | · | -3% | · | 12% | 20µM* | ·
O=C(O)c1cccc(Cn2c(Cl)c(/C=N/NC(=O)c3ccccc3Cl)sc2=O)c1 | -26 | 16%[38.3 µM] | 28µM* | -3%[46.1 µM] | ? | 1
CCOC(=O)c1sc(NC(=O)c2ccc(S(=O)(=O)N3CCOCC3)cc2)cc1C | 13 | 2%[38.3 µM] | -12% | -9%[7.67 µM] | -5% | -3
C=CCn1c(SCc2ccccc2)nc2scc(-c3ccc(C)o3)c2c1=O | 82 | -4%[38.3 µM] | -11% | 0%[46.1 µM] | ? | ?
Cc1ccc(-c2cc(N)n[nH]2)cc1 | 2 | 24%[38.3 µM] | -4% | -11%[46.1 µM] | 11% | -1
COc1ccc(NC(=S)Nc2ccccc2)cc1 | · | 2% | -1% | 13% | 4%[13.5 µM] | ·
CC(C)COc1ccc(C(=O)CCN2CCCCC2)cc1 | -20 | 13%[38.3 µM] | -17% | -14%[46.1 µM] | 0.1µM* | 10
CCNC(=O)NC(=O)C(C)OC(=O)c1oc2ccc(OCC)cc2c1C (configuration not stated) | -13 | -17%[38.3 µM] | -24% | 1%[46.1 µM] | ? | -4
CC1CCN(C(=O)COc2ccc(Nc3ccccc3)cc2)CC1 | · | 17% | · | -30% | ? | ·
CN(c1cccc(NC(=O)COc2ccccc2)c1)S(C)(=O)=O | -111* | 11%[38.3 µM] | -17% | -9%[46.1 µM] | -8% | -5
COc1ccc(NS(=O)(=O)c2ccc(NC(=S)NC(=O)c3cccnc3)cc2)nn1 | · | -2% | · | -12% | 15µM* | ·
CC1Cc2ccccc2N1C(=O)COC(=O)Cn1nnc(-c2ccccc2)n1 (configuration not stated) | -19 | 38%[38.3 µM] | -24% | ? | 0.71µM* | 8
CCOC(=O)N1CCN(CCC(=O)c2ccc(Cl)cc2)CC1 | 2 | 25%[38.3 µM] | 25µM* | -4%[46.1 µM] | 0.089µM* | 9
C#CCN1C(=O)C(O)(CC(=O)c2ccc(OC)c(OC)c2)c2cc(Br)ccc21 (configuration not stated) | · | · | · | · | · | -3
CCCn1c(SCC(=O)NCCc2ccc(OC)c(OC)c2)nc2c1c(=O)n(C)c(=O)n2C | 26 | 3%[38.3 µM] | -14% | -11%[46.1 µM] | -2% | 17
Cc1cccc(N2CC(C(=O)Nc3nnc(SCC(=O)Nc4nccs4)s3)CC2=O)c1 (configuration not stated) | 12 | -3% | -8% | 2% | 2% | ·
CCOC(=O)CSc1n[nH]c(-c2ccco2)n1 | 24 | 3%[38.3 µM] | ? | 2%[46.1 µM] | 1% | 6
Cc1ccc(Oc2c(C=O)c3ccccc3n2C)cc1 | 94 | -8%[38.3 µM] | -7% | -30%[46.1 µM] | -4% | 12
SMILES | PNC inhibitor | IMPase Li inh | HPGD inh | NPSR antag | ALDH1A1 block | IMPase cell inh
N#C/C(=C\c1ccc(O)c(O)c1)C(=O)Nc1ccccc1 | · | 10% | ? | -16%[46.1 µM] | ? | 15
Cc1ccc(-c2nnn(CC(=O)N(CC3CCCO3)C(C(=O)NCC3CCCO3)c3ccc(F)cc3)n2)o1 (configuration not stated) | 169 | 0% | -16% | 23%[46.1 µM] | 10% | 3
Cc1ccc2c(c1)NC(c1cccs1)C1=C(CC(C)(C)CC1=O)N2 (configuration not stated) | · | 6% | · | 1% | 1% | ·
CN1C(=S)N(c2cccnc2)C(=O)/C1=C\c1ccc(C(C)(C)C)cc1 | · | 24% | · | -56% | 7.1µM* | ·
O=C(CN1C(=O)C2CC=CCC2C1=O)Nc1nnc(SCc2ccc(Cl)cc2)s1 (configuration not stated) | ? | -12%[38.3 µM] | -23% | -2%[46.1 µM] | ? | 0
CCCC(C)c1nnc(NC(=O)C(=O)OCC)s1 (configuration not stated) | · | 7% | · | 16% | 7.9µM* | ·
c1cncc(-c2nc(-c3ccco3)cs2)c1 | 9 | 18%[38.3 µM] | ? | -12%[46.1 µM] | 1.3µM* | -9
CC(C)CC(NC(=O)C(NC(=O)OC(C)(C)C)C(C)C)C(=O)NC(CCC(=O)OCc1ccccc1)C(N)=O (configuration not stated) | -9 | 11% | -14% | -4%[46.1 µM] | 4% | -1
CCc1ccc(-n2c(C)cc(/C=N/NC(=O)c3ccncc3)c2C)cc1 | · | 10% | · | -21% | 7.9µM* | ·
COC(=O)C(CCCCNC(=O)OCc1ccccc1)NC(=O)CN (configuration not stated) | 29 | 18%[38.3 µM] | -3% | -4%[46.1 µM] | 28µM* | 9
O=c1c2[nH]c3ccccc3c2ncn1C1CCCCC1 | -9 | -9%[38.3 µM] | -24% | -22%[46.1 µM] | ? | 3
S=C(Nc1ccccc1)Nc1nc2ccccc2n1CCOc1ccc(Br)cc1 | ? | -11% | -24% | -5%[46.1 µM] | 9.5µM* | 8
CC(C)Cn1c(-c2ccc(Br)o2)n[nH]c1=S | -24 | -5% | -19% | -7% | 10µM* | ·
Cc1ccc2c(c1)C1CN(C)CCC1N2C(=S)NC(=O)c1ccc(Br)cc1 (configuration not stated) | · | -6% | · | -21% | 14µM* | ·
CC(C)(C)NC(=O)c1ccc2c(c1)C(=O)N(C1CCCCC1)C2=O | -21 | -7% | -2% | 0%[46.1 µM] | 2.8µM* | -3
Cc1ccc(C)c(N2CCN(C(c3ccncc3)c3nnnn3Cc3ccccc3)CC2)c1 (configuration not stated) | -6 | -11%[38.3 µM] | ? | -2%[46.1 µM] | 13µM* | -7
COCCCNC(=O)COc1ccc(Br)cc1Cl | -90* | -5% | -12% | 22% | 8% | ·
COc1ccc2nc(Cl)c(C3CC(c4ccco4)=NN3C(=O)CCCC(=O)O)cc2c1 (configuration not stated) | · | · | · | 8%[7.67 µM] | · | ·
COc1ccccc1NC(=S)NCCSc1ccc(C)cc1 | ? | 2% | -5% | -5%[46.1 µM] | ? | 1
CC(C)C(=O)Nc1ccc(C(=O)NNC(=O)NC2CCCCC2)cc1 | -4 | 20%[38.3 µM] | -6% | -7%[46.1 µM] | 4% | 2
Cc1ccc(C(=O)Nc2nc(C)c(C(=O)Nc3ccc4c(c3)CCC4)s2)cc1 | -89* | -4% | ? | -18% | ? | 9
